Active and inactive are the calls of the source. Entries that show only a call come without a potency. Calls come from the whole dose curve; as a rule, active = well fitted activation curve with a large enough effect; inconclusive = small, poorly fitted or top-dose-only effect; inactive = no such curve, though single readings can be large or run the other way.
Assay: Confirmatory qHTS for Identification of Small Molecule Activators of Huntingtin-Antisense Promoter Activity
Conditions: HEK293 HTT-AS promoter firefly luciferase reporter, 24 h; series mostly up to 57.5 µM
How it was run: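 Plated reporter HEK293 cells (24 h) received library compounds at up to 57.5 uM final or 50 uM PTC124, incubated 24 h at 37C; firefly luciferase luminescence was then recorded with Dual-Glo reagent.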

Structure (SMILES) | Potency
FC(F)(F)c1cccc(Nc2c3c(nc4ccc(Cl)cc24)CCC3)c1 | inactive
CCc1ccc(OCC(=O)NCC(c2ccc(Cl)cc2)N2CCOCC2)cc1 (centres undefined) | inactive
CCOc1cc(C(=O)Nc2ccc3oc(-c4ccc(CC)cc4)nc3c2)cc(OCC)c1OCC | inactive
CCOC(=O)c1cnc2ccc(OC)cc2c1Nc1ccc(OCc2ccccc2Cl)cc1 | inactive
CCOc1ccc(NC(=O)CN(c2ccc(Cl)cc2C)S(=O)(=O)c2ccccc2)cc1 | inactive
CCc1ccc(NC(=O)c2ccc(F)c(S(=O)(=O)NCc3ccc(Cl)c(Cl)c3)c2)cc1 | inactive
O=C(CSc1ccc(-c2ccccn2)nn1)Nc1ccc(F)c(F)c1 | inactive
COc1cccc(C(=O)NCCSc2c(-c3ccc(F)cc3)[nH]c3ccccc23)c1OC | inactive
O=C1CCCc2cc(S(=O)(=O)NCC3CCC(C(=O)Nc4ccccc4F)CC3)ccc2N1 (centres undefined) | inactive
COc1ccccc1CNC(=O)c1oc2ccc(S(=O)(=O)N3CCCCC3)cc2c1C | inactive
COc1cccc(-c2nc(CS(=O)CC(=O)N3CCN(c4cccc(C(F)(F)F)c4)CC3)c(C)o2)c1 (centres undefined) | inactive
O=C(Nc1ccc(Br)cc1)c1ccc(F)c(S(=O)(=O)NC2CCCCCC2)c1 | inactive
O=C(Nc1cccc(Cl)c1)C1CCCN(c2nn3cc(-c4ccc(F)cc4)nc3s2)C1 (centres undefined) | inactive
COc1cc(OC)cc(C(=O)Nc2ccc3c(c2)CCCN3C(=O)c2cccs2)c1 | inactive
Cc1cccc(NC(=O)c2ccc(F)c(S(=O)(=O)N(C)C3CCCCC3)c2)c1 | inactive
CN(C)c1ccc(C(=O)Nc2sc(Nc3ccccc3)nc2C(N)=O)cc1 | inactive
Cc1ccc(NCc2cccn2-c2nnc(N3CCC(C(=O)NCc4ccc(OC(C)C)cc4)CC3)s2)cc1 | inactive

Structure (SMILES) | Potency
COc1ccc(S(=O)(=O)NCCc2sc3nc(-c4ccc(C)cc4)nn3c2C)cc1F | inactive
CCOc1ccc(-c2nc(CSCC(=O)NCCc3ccc(OCC)c(OCC)c3)c(C)o2)cc1 | inactive
CCOC(=O)C1=C(CN2CCN(c3ccc(OC)cc3)CC2)NC(=O)NC1c1ccc(OC)cc1 (centres undefined) | inactive
Cc1ccc(Cl)cc1N1CCN(C(=O)c2cnc(N3CCOCC3)c3ccccc23)CC1 | inactive
O=C(NCc1ccccc1)c1ccc(CSc2nc3cccnc3n2Cc2ccccc2)cc1 | inactive
CCn1c(SCc2ccc(F)cc2Cl)nc(=O)c2c(C(=O)OC)cc(C3CC3)nc21 | inactive
CCN(Cc1ccccc1)C(=O)C1CCN(S(=O)(=O)c2c(C)noc2/C=C/c2ccc(C)cc2)CC1 | inactive
CCCc1cc(N2CCN(c3ccccc3F)CC2)n2cnnc2n1 | inactive
Cc1cc(C)cc(NC(=O)CCCn2c3ccccc3c(=O)c3ccccc32)c1 | inactive
COc1ccc(-c2noc(N3CCN(c4cccc(C)c4C)CC3)n2)cc1OC | inactive
CC(=O)Nc1cccc(NC(=O)CSc2nccn2Cc2ccccc2)c1 | inactive
O=c1[nH]c2ccc(NCc3ccc(-c4ccccc4)o3)cc2[nH]1 | inactive
CCc1ccccc1N(C)C(=O)C1CCCN(c2ncnc3c2nc2n3CCCCC2)C1 (centres undefined) | inactive
Cc1ccc(CNC(=O)c2c(Nc3c(C)cccc3C)sc(C(=O)c3ccccc3)c2N)cc1 | inactive
FC(F)(F)c1cccc(N2CCN(c3nc4ccccc4n4cnnc34)CC2)c1 | inactive
COC(=O)c1ccccc1NC(=O)Cn1nc(C(F)(F)F)c2c1CCCC2 | inactive
Cc1cc(NC(=O)c2cc(-c3ccc(F)cc3)on2)nn1Cc1ccc(Cl)cc1 | inactive

Source: PubChem BioAssay AID1508622 (National Center for Advancing Translational Sciences (NCATS), 2021)
